From the supplement of paper PMC9023506
Where a name gives a salt, the structure may show the parent alone.

Test system: Danio rerio larvae (5 dpf)
Assay: optomotor response to green moving lines, difference vs DMSO (percentage points (treated minus DMSO)); higher = more of the behaviour than the DMSO vehicle control
Conditions: 10 µM; exposure time: 3 h pre-incubation + 3 h imaging
Protocol: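 5-dpf wild-type zebrafish larvae were imaged in 96-well plates. They were treated with 190 Tocris FDA-approved drugs at 10 µM (1 µl/ml DMSO) for 3 h before and 3 h during imaging at 28.5 °C, 48 larvae per drug. Automated image analysis gave % time moving and optomotor responses. Values are drug group mean minus DMSO vehicle mean (n=844), in percentage points, for 10 behaviours.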

SMILES | optomotor response to green moving lines
CN1C[C@H](C(=O)N[C@]2(C)O[C@@]3(O)[C@@H]4CCCN4C(=O)[C@H](Cc4ccccc4)N3C2=O)C[C@@H]2c3cccc4[nH]cc(c34)C[C@H]21 [Dihydroergotamine mesylate] | 16.2
CC(O)(CS(=O)(=O)c1ccc(F)cc1)C(=O)Nc1ccc(C#N)c(C(F)(F)F)c1 (stereo unspecified) [Bicalutamide] | 1.12
COc1cc2c(cc1OC)C1CC(=O)C(CC(C)C)CN1CC2 (stereo unspecified) [Tetrabenazine] | -9.74
O=c1[nH]c2ccccc2n1C1CCN(CCCC(c2ccc(F)cc2)c2ccc(F)cc2)CC1 [Pimozide] | -16.3
CC(C)C[C@H]1C(=O)N2CCC[C@H]2[C@]2(O)O[C@](NC(=O)[C@@H]3C=C4c5cccc6[nH]c(Br)c(c56)C[C@H]4N(C)C3)(C(C)C)C(=O)N12 [Bromocriptine mesylate] | -20.3
N[C@@H]1C[C@H]1c1ccccc1 [Tranylcypromine hydrochloride] | 0.888
COc1ccc(C(CN(C)C)C2(O)CCCCC2)cc1 (stereo unspecified) [Venlafaxine hydrochloride] | 1.84
C=C1C[C@@H]2[C@H](CC[C@]3(C)C(=O)CC[C@@H]23)[C@@]2(C)C=CC(=O)C=C12 [Exemestane] | 9.98
CCN(C)C(=O)Oc1cccc([C@H](C)N(C)C)c1 [Rivastigmine tartrate] | -8.15
CC[C@@H](C(N)=O)N1CCCC1=O [Levetiracetam] | 4.63
C=CCN1C[C@H](C(=O)N(CCCN(C)C)C(=O)NCC)C[C@@H]2c3cccc4[nH]cc(c34)C[C@H]21 [Cabergoline] | -10.2
